Screening data from PubChem.
Nrf2 ARE act: qHTS of Nrf2 Activators; AREc32 ARE-luciferase reporter (MCF7-derived line), luminescence, 24 h; Potency, µM (doses to about 46.1 µM), inactives show at the top dose activation, most hits filed as activators; actives 0.31% (n = 410,000); AID 624171, 2012; also: potency is read from the fitted curve at half-maximal effect; % of control where 0% means no effect; nearly all actives have a fitted effect of over 65% in size
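AREc32 cells carrying an ARE-driven firefly luciferase reporter were seeded at 1000 cells/well in OPTI-MEM with 5% FBS, then exposed to compound for 24 hr at 37 deg C. Luminescence was read with Steady-Glo after 30 min at RT.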
Mito fusion yeast: qHTS Assay for Small Molecule Inhibitors of Mitochondrial Division or Activators of Mitochondrial Fusion | S. cerevisiae fusion-defective mutant growth rescue, CellTiterGlo 48 h | Potency, µM (series often up to 46.1 µM), for inactives: top-dose growth rescue (activation), actives largely listed as activators | actives 0.23% (n = 320,000); also: potency is read from the fitted curve at half-maximal effect; % of control where 0% means no effect; nearly all actives have a fitted effect of over 45% in size
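S. cerevisiae fusion-defective temperature-sensitive mutants (e.g. fzo1-1, mgm1-5) grown 48 h at 37C in YPEG (ethanol/glycerol non-fermentable) medium with 23 nl compound per well; growth rescue read as CellTiterGlo luminescence.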
Glioma ERSR ind: qHTS for Inducers of the Endoplasmic Reticulum Stress Response (ERSR) in Human Glioma: qHTS. U87-MG GRP78 promoter luciferase reporter, 16 h. Potency, µM, without a hit: at the top dose activation, most hits filed as activators. actives 0.02% (n = 420,000); also: potency is read from the fitted curve at half-maximal effect; series mostly up to about 76 µM; % of control where 0% means no effect; nearly all actives have a fitted effect of over 35% in size
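Stably transfected U87-MG human glioma cells carrying a GRP78-based luminescent sensor were seeded at 1000 cells/well, pin-dosed with compounds and incubated 16 h. Luciferase reagent was then added, and end-point luminescence was read after 10 min at room temperature.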
Nrf2 inh: Nrf2 qHTS screen for inhibitors; A549 ARE-Fluc reporter, luciferase luminescence, 18-24 h; Potency, µM (top dose mostly 46 µM), for the others: at the top dose activity change, negative = inhibition, usual class: inhibitors; actives 2.1% (n = 360,000); also: potency is read from the fitted curve at half-maximal effect; % is scaled to controls: 0 for no effect and ±100 for the full control effect; nearly all actives have a fitted effect of over 60% in size
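A549 ARE_Fluc cells (5000/well, 5% FBS OPTI-MEM) pre-incubated 2 h, then treated with compounds 18-24 h at 37C/5% CO2 in concentration-response. CellTiter-Fluor viability read first; BugLite luciferase luminescence after 15 min at room temperature gives Nrf2 activity.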
miR-21 reporter: qHTS Assay for Modulators of miRNAs and/orActivators of miR-21 | HeLa miR-21 FLuc reporter, luciferase, 48 h | Potency, µM (series often up to 38.3 µM), for the others: at the top dose activity change, positive = activation, usual class: activators | 340,000 tested, under 10 active | AID 2288, 2010;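 also: % of control where 0% means no effect; miR-21 action dims this reporter so a rising signal means less miR-21 action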
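HeLa miR-21-FLuc reporter line, endogenous miR-21; 2000 cells/well in DMEM/10% FBS; compound titration up to ~40uM final, 48 h, 37 degree Celsius; luciferase detection reagent, 15 min lysis, CCD luminescence.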
A549 tox: Nrf2 qHTS screen for inhibitors: counterscreen for cytotoxicity; A549 ARE-Fluc cells, CellTiter-Fluor viability, 18-24 h; AID 504648, 2011; actives 0.16% (n = 390,000); Potency, µM (doses to about 46 µM), for the others: top-dose activity change, negative = cytotoxicity, usual class: inhibitors; also: potency is read from the fitted curve at half-maximal effect; % is scaled to controls: 0 for no effect and ±100 for the full control effect
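A549 ARE_Fluc cells in 5% FBS OPTI-MEM were exposed to compounds in concentration-response for 18-24 h at 37 deg C. Viability was read by CellTiter-Fluor fluorescence (Ex 405/Em 525) after 30 min, before the luciferase read.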
Starred values were filed as active, the others as inactive. Compounds with a hit are over-represented: about 2.3% of the library has one in this group of screens. Calls follow the shape of the dose curve; as a rule, active = well fitted curve in the direction sought with a large enough effect; inconclusive = small, poorly fitted or top-dose-only effect, or another doubt; inactive = no such curve, though single readings can be large; an effect the other way counts as inactive or inconclusive.

How did CCN1/C(=C/c2ccc3ccccc3[n+]2CCCS(=O)(=O)[O-])C=Cc2cc(C)ccc21 do in these assays?
Nrf2 ARE act: 0%; Mito fusion yeast: -20%; Glioma ERSR ind: -13%; Nrf2 inh: -19%; miR-21 reporter: 9%; A549 tox: inconclusive

Results for CCSc1ncccc1-c1nc2ccccc2[nH]1 ?
Nrf2 ARE act: 0%; Mito fusion yeast: 6%; Glioma ERSR ind: -6%; Nrf2 inh: 22%; miR-21 reporter: -48%; A549 tox: 3%

What do the screens show for `COc1cccc(C(=O)NCCNC(=O)c2cnccn2)c1`?
Nrf2 ARE act: 0%; Mito fusion yeast: -5%; Glioma ERSR ind: -5%; Nrf2 inh: -4%; miR-21 reporter: -3%; A549 tox: 5%

How did Cc1ccc(C(=O)Nc2cccc(S(=O)(=O)N3CCCCC3)c2)cc1S(=O)(=O)N1CCOCC1 do in these assays?
Nrf2 ARE act: 0%; Glioma ERSR ind: -1%; Nrf2 inh: 7.3µM*; A549 tox: -6%

Results for CSc1ncnc2c1ncn2CCCNCc1ccc2c(c1)OCO2 ?
Nrf2 ARE act: 3%; Glioma ERSR ind: -4%

Results for C[C@]12CCC(=O)C=C1CCC1C2C(O)C[C@]2(C)C1CC[C@]2(O)C(=O)CO (stereo partly drawn) ?
Glioma ERSR ind: -7%

Results for Cc1nc2ccc(S(=O)(=O)Nc3cccc(-c4nc5cccnc5s4)c3C)cc2s1 ?
Nrf2 ARE act: -3%; Mito fusion yeast: 18µM*; Glioma ERSR ind: -2%; Nrf2 inh: 23µM*; miR-21 reporter: 6%; A549 tox: -9%

How did COC(=O)COc1ccc2c(-c3ccc(OC)cc3)cc(=O)oc2c1 do in these assays?
Nrf2 ARE act: -1%; Mito fusion yeast: 1%; Glioma ERSR ind: 25µM*; miR-21 reporter: -1%; A549 tox: 4%

What do the screens show for `COCCNc1nc2c(c(=O)n(Cc3ccc(OC)cc3)c(=O)n2C)n1C`?
Nrf2 ARE act: -1%; Mito fusion yeast: -1%; Glioma ERSR ind: -5%; Nrf2 inh: 3%; miR-21 reporter: 3%; A549 tox: -1%

What do the screens show for `COc1ccc(-n2c(C)cc(C(=O)NC3CCCCC3)c2C)cc1`?
Nrf2 ARE act: 18µM*; Mito fusion yeast: 2%; Glioma ERSR ind: 0%; Nrf2 inh: inconclusive; miR-21 reporter: -39%; A549 tox: -8%

How did CN(CC(=O)Nc1ccc(F)cc1)CC(=O)Nc1ccc(F)c(F)c1F do in these assays?
Nrf2 ARE act: -1%; Mito fusion yeast: 7%; Glioma ERSR ind: -2%; Nrf2 inh: -29%; miR-21 reporter: -1%; A549 tox: -15%

Results for C=CCn1c(SCC(=O)Nc2ccc(N3CCOCC3)cc2)nnc1-c1ccco1 ?
Nrf2 ARE act: 1%; Mito fusion yeast: 1%; Glioma ERSR ind: -3%; Nrf2 inh: -7%; miR-21 reporter: 0%; A549 tox: -17%

What do the screens show for `COc1ccc(NC(=O)c2cccs2)cn1`?
Nrf2 ARE act: 4%; Mito fusion yeast: 0%; Glioma ERSR ind: 2%; Nrf2 inh: inconclusive; miR-21 reporter: -36%; A549 tox: 0%

How did CC(=O)NS(=O)(=O)c1ccc(NC(=O)c2cccc(S(=O)(=O)N3CCc4ccccc43)c2)cc1 do in these assays?
Nrf2 ARE act: 0%; Mito fusion yeast: -3%; Glioma ERSR ind: -4%; Nrf2 inh: 3%; miR-21 reporter: 0%; A549 tox: 1%

What do the screens show for `Cc1ccccc1-c1nnc(-c2cccs2)o1`?
Nrf2 ARE act: 11µM*; Mito fusion yeast: 0%; Glioma ERSR ind: 5%; Nrf2 inh: 99%; miR-21 reporter: -65%; A549 tox: 3%

How did COc1cccc(C2C(C(=O)Nc3ccccc3)=C(C)Nc3nc(-c4ccccc4)nn32)c1OC (stereo not drawn) do in these assays?
Nrf2 ARE act: -1%; Glioma ERSR ind: -2%; Nrf2 inh: 18µM*; miR-21 reporter: inconclusive; A549 tox: -25%

What do the screens show for `CCN(CC)C(=O)C1CCC(CNS(=O)(=O)c2cccc3cccnc23)CC1` (stereo not drawn)?
Nrf2 ARE act: 3%; Mito fusion yeast: 0%; Glioma ERSR ind: -4%; Nrf2 inh: 9%; miR-21 reporter: -9%; A549 tox: -3%

What do the screens show for `N#Cc1ccc(Nc2nc(-c3ccccc3)c(C(=O)c3ccccc3)s2)cc1`?
Nrf2 ARE act: 0%; Glioma ERSR ind: -2%

Results for O=C(COc1ccc(C(=O)c2ccc(F)cc2)cc1)Nc1cccc(S(=O)(=O)N2CCOCC2)c1 ?
Nrf2 ARE act: 5%; Glioma ERSR ind: -3%; Nrf2 inh: 23µM*; A549 tox: -13%

What do the screens show for `Cc1ccc(Sc2c(O)c3ccccc3n(C)c2=O)cc1`?
Nrf2 ARE act: -1%; Mito fusion yeast: 14µM*; Glioma ERSR ind: -2%; Nrf2 inh: -2%; miR-21 reporter: 1%; A549 tox: -2%

How did CCN(CC)S(=O)(=O)c1cc(NC(=O)Cc2n[nH]c(=O)c3ccccc23)ccc1C do in these assays?
Nrf2 ARE act: 0%; Mito fusion yeast: 4%; Glioma ERSR ind: 1%; Nrf2 inh: 26µM*; miR-21 reporter: 16%; A549 tox: -12%

What do the screens show for `COC(=O)c1c(NC(=O)Cc2coc3ccc(C)cc23)sc2c1CCC2`?
Nrf2 ARE act: -1%; Glioma ERSR ind: 3%; Nrf2 inh: -9%; miR-21 reporter: 0%; A549 tox: 15%

Results for CNC(=S)N1CCC(C(=O)c2ccc(Cl)cc2)CC1 ?
Nrf2 ARE act: -1%; Glioma ERSR ind: -2%
